Sampled rows, rich in hits. Any-hit rate of the full collection: about 18%.
TGFb SMAD3 inh = blocks TGF-b signaling | HepG2 CAGA-GFP TGF-b/SMAD3 reporter, GFP fluorescence, 18 h; TGF-beta stimulated, 500 pg/mL final | Potency, µM (series often up to 46.1 µM), without a hit: at the highest dose activity, negative = inhibition, most hits filed as inhibitors | hit rate 1.2% among 410,000 | AID 588855; also: potency is read from the fitted curve at half-maximal effect; % is scaled to controls: 0 for no effect and ±100 for the full control effect; nearly all actives have a fitted effect of over 65% in size
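Cell-based qHTS in HEPG2 carrying a CAGA-GFP Smad reporter; compounds added before 500 pg/mL final TGF-beta, 18 h incubation at 37 degrees C, GFP fluorescence quantified per cell by imaging cytometry.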
HepG2 viability = counter-screen for TGF-b inhibitors: cytotoxicity in HepG2 cells; HepG2 CAGA-GFP viability, ATP luminescence, 18 h; Potency, µM (top dose mostly 46.1 µM), inactives show top-dose activity change, negative = cytotoxicity, most hits filed as cytotoxic; hit rate 0.76% among 410,000; AID 588856; also: potency is read from the fitted curve at half-maximal effect
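HepG2 CAGA-GFP cells (1000/well, DMEM with 1% FBS) received compound, then TGF-beta at 500 pg/mL final, and were incubated 18 hours at 37 degrees C. Viability was read by CellTiter-Glo luminescence. Media-only wells were set as complete cell-killing and DMSO as no toxicity.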
TDP1 block = inhibitors of human tyrosyl-DNA phosphodiesterase TDP1 | Q9NUW8 | recombinant TDP1, AlphaScreen DNA substrate cleavage | Potency, µM (doses to about 130 µM), inactives show at the top dose activity change, negative = inhibition, actives largely listed as inhibitors | hit rate 0.28% among 350,000 | AID 485290; also: potency is read from the fitted curve at half-maximal effect; % is scaled to controls: 0 for no effect and ±100 for the full control effect; nearly all actives have a fitted effect of over 40% in size
Target sequence (Q9NUW8 whole entry, looked up): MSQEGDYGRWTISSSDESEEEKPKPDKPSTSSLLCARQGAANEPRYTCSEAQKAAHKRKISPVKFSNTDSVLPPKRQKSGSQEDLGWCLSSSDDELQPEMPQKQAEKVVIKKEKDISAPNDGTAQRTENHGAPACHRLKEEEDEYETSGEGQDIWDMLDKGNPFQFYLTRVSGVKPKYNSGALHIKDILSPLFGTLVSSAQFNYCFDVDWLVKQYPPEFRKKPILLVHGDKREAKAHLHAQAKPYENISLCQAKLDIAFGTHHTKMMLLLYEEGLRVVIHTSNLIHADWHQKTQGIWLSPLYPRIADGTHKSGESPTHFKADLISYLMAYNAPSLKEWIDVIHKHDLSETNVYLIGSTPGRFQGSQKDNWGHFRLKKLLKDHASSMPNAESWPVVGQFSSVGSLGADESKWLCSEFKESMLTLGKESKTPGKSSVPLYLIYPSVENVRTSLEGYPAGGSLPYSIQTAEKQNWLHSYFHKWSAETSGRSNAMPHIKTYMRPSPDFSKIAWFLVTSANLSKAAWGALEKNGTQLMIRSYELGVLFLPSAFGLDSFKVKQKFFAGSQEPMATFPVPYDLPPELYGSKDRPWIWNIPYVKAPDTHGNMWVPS
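Tdp1 1 nM final; 15 min RT w/ cpd; substrate 15 nM, 5 min; beads 10 ug/ml, 10 min; AlphaScreen read. Neg ctrl: no enzyme.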
DT40 TDP1 no CPT = qHTS for Inhibitors of human tyrosyl-DNA phosphodiesterase 1 (TDP1): qHTS in cells in absence of CPT; DT40 Tdp1-/- hTDP1 cells, no CPT, ATP luminescence, 48 h; Potency, µM (doses to about 46.2 µM), for the others: top-dose activity change, negative = growth inhibition, most hits filed as inhibitors; hit rate 15% among 420,000; AID 686978, 2013; also: potency is read from the fitted curve at half-maximal effect; % is scaled to controls: 0 for no effect and ±100 for the full control effect; nearly all actives have a fitted effect of over 55% in size
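DT40 Tdp1-/-;hTDP1 cells, no CPT (DMSO vehicle only), 400 cells/well; compounds pin-transferred; ≥48 hr, 37 °C; CellTiter-Glo 30 min RT dark, luminescence read.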
IL-1B inflam inh = blocks inflammasome-driven IL-1 beta release; THP-1 LPS/ATP IL-1B secretion, AlphaLISA, 16 h; hits give low values; activity change, % at 57.5 µM; AID 743279; hit rate 4.7% among 360,000; in the data active = activity change below about -50%; inconclusive = mostly about -30% to -49%; also: % is scaled to controls: 0 for no effect and ±100 for the full control effect
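Secreted IL-1B measured by AlphaLISA bead assay after 16 h compound exposure of THP-1 cells; compounds (final up to 57.5 uM) added 1 h before LPS (250 ng/mL) and ATP (1.25 mM) stimulation; lower signal means less secretion.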
TDP1 cell CPT = DT40-hTDP1 cell growth loss with CPT | chicken DT40 Tdp1-/-;hTDP1 cells + 20 nM CPT, ATP luminescence, 48 h | Potency, µM (titrated, usually from 46.2 µM), for inactives: at the highest dose activity change, negative = growth inhibition, actives largely listed as inhibitors | hit rate 12% among 420,000; also: potency is read from the fitted curve at half-maximal effect; % is scaled to controls: 0 for no effect and ±100 for the full control effect; nearly all actives have a fitted effect of over 55% in size
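Cell growth measured by CellTiter-Glo luminescence after a minimum 48 h, 37 C compound exposure with 20 nM CPT in Tdp1-knockout DT40 cells stably expressing hTDP1, seeded 400/well; qHTS titration format.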
Numbers without * were called inactive; u = inconclusive; x = no result given; [ ] = remark or other dose. Unless noted, calls follow the shape of the dose curve; as a rule, active = well fitted curve in the direction sought with a large enough effect; inconclusive = small, poorly fitted or top-dose-only effect, or another doubt; inactive = no such curve, though single readings can be large; an effect the other way counts as inactive or inconclusive.

SMILES	TGFb SMAD3 inh	HepG2 viability	TDP1 block	DT40 TDP1 no CPT	IL-1B inflam inh	TDP1 cell CPT
CC(=O)O[C@H]1C[C@H]2CC[C@@H]3[C@@H](CC[C@]4(C)[C@H](OC(C)=O)[C@H]([N+]5(C)CCCCC5)C[C@@H]34)[C@]2(C)C[C@H]1[N+]1(C)CCCCC1	x	x	1.3%[56.1 µM]	x	x	x
CCOC(=O)c1c(NC(=O)C(C)Sc2cn(CCNC(=O)c3ccc(OC)cc3)c3ccccc23)sc2c1CCC2 (configuration not stated)	2.8%	3.8%	1.9%	u	x	20.6µM*
COc1ccc2oc(-c3ccc(C)c(NC(=O)c4ccc(N5CCOCC5)c([N+](=O)[O-])c4)c3)nc2c1	-8.8%	-24.1%	0.0%	u	39.3	-19.4%
COc1cc(/C=N/NC(=O)c2ccc(-n3cccc3)cc2)ccc1O	0.7%	-23.0%	3.1%	u	-68.8*	u
CCOc1ccc(Nc2nc(N)c3ccccc3n2)cc1	-13.3%	15.8µM*	x	u	-91.2*	7.31µM*
O=C(Nc1nc2c(Br)cccc2s1)C1CC1	u	-17.7%	x	u	u	-68.1%
CCOc1ccc(CN2C(=O)c3ccccc3Sc3ccc(C(=O)O)cc32)cc1	-14.6%	1.6%	2.6%	u	x	u
CCN(CC)CCCNC(=O)c1ccc2c(=O)n(CCc3ccccc3)c(=O)[nH]c2c1	3.2%	-19.0%	-2.9%	u	x	-26.8%
CC(C)(C)c1ccc(OCc2ccc(C(=O)N3CCOCC3)o2)cc1	-3.0%	-21.2%	8.6%	25.9µM*	35.7	u
Cc1cccc(C)c1NC(=O)C1(C)CSCC(=O)N1CCC(C)C (configuration not stated)	x	x	x	-4.7%	-15.6	5.2%
CCOC(=O)c1cnc2ccc(C(=O)OC)cc2c1NCCN1CCOCC1	-3.3%	-5.0%	2.1%	-18.3%	-26.8	u
Oc1csc(Cc2nc(-c3ccc4ccccc4c3)cs2)n1	-14.1%	-18.7%	8.3%	14.6µM*	34.7	u
CCc1cccc(NC(=O)c2cc(S(=O)(=O)N3CCCCC3)ccc2N2CCOCC2)c1	-18.3%	-19.0%	x	16.4µM*	u	20.6µM*
O=C(O)c1cccc(Br)c1	17.1%	-3.7%	x	5.1%	-12.8	4.1%
Cc1cc(C)c2[nH]c(=O)c(CN(Cc3nnnn3C3CCCC3)C3CCCCC3)cc2c1	-0.5%	-7.8%	0.0%	-15.0%	-3.5	-7.3%
O=C1NC[C@H](CCCCN2C[C@H](Cc3ccccc3)N(CCC3CCCCC3)C(=O)C2=O)N(CC2CCCCC2)C1=O	x	x	x	4.9%	21.3	u
Cc1cc2cc3c(cc2nc1SCC(=O)Nc1ccccc1)CCC3	-3.3%	-5.6%	4.0%	12.6µM*	34.3	14.6µM*
COc1ccc2[nH]cc(CCNc3ncncc3-c3cccc(C#N)c3)c2c1	x	x	x	u	x	0.0046µM*
CCCn1nc(C(=O)OCC(=O)Nc2ncc(Cl)c(C)c2Cl)c2ccccc2c1=O	5.5%	-23.5%	1.9%	-0.4%	28.6	28.1%
CC(=O)Nc1cccc(NC(=O)Nc2ccc(F)cc2F)c1	7.7%	12.1%	0.0%	u	8.7	14.1%
CC(c1ccccc1F)n1cc(C(=O)NCCc2ccco2)nn1 (configuration not stated)	-14.4%	-18.7%	0.0%	18.4µM*	u	u
CCOC(=O)Cn1c(=O)oc2cc(S(=O)(=O)Nc3ccccc3F)ccc21	u	-28.3%	4.6%	-23.1%	x	-15.9%
COc1ccc(CN2C(=O)C(C)Nc3ncnc(N4CCc5ccccc5C4)c32)cc1 (configuration not stated)	u	1.8%	x	4.61µM*	47.9	4.61µM*
COc1cc(=O)n2c(c1C(=O)N(C)Cc1ccsc1)CCN(Cc1cnn(C)c1C)CC2	x	x	x	-5.2%	x	-0.2%
CCOC(=O)c1cnc2ccc(C(=O)OC)cc2c1NCCCN1CCOCC1	16.3%	20.9%	x	u	-59.9*	u
SMILES	TGFb SMAD3 inh	HepG2 viability	TDP1 block	DT40 TDP1 no CPT	IL-1B inflam inh	TDP1 cell CPT
Nc1nc2ccc(S(=O)(=O)N3CCCCC3)cc2s1	-29.8%	-31.2%	4.3%	9.2µM*	-106.0*	8.2µM*
N=C1SCC(=O)N1c1ncc(Cc2ccccc2Cl)s1	u	-20.1%	9.0%	u	-102.3*	u
COc1ccc(S(=O)(=O)N2CCN(C(=O)COc3ccc(C)c(C)c3)CC2)cc1OC	-24.3%	-6.8%	2.9%	-29.3%	-4.8	u
CCCNC(=O)N(C)C[C@@H]1Oc2cc(C#C[C@H](C)O)ccc2S(=O)(=O)N([C@H](C)CO)C[C@H]1C	-2.2%	-10.8%	x	2.1%	12.6	-14.0%
CCN1CCN(Cc2ccc(NC(=O)c3ccc(C)c(NC(=O)C[C@@H]4NC(=O)[C@H](Cc5ccccc5)NC4=O)c3)cc2C(F)(F)F)CC1	5.4%	1.2%	10.0%	0.0%	63.6	4.6%
CCOc1ccc(S(=O)(=O)Nc2ccc(F)cc2)c(C)c1C	-7.5%	-72.9%	5.6%	20.6µM*	12.2	25.9µM*
COc1ccc(Cc2nc3ccc(C(=O)NCc4cccc(C)n4)cc3o2)cc1OC	9.5%	0.2%	x	u	u	18.4µM*
CC(C)C(NC(=O)c1ccco1)C(=O)NCC(c1ccco1)N1CCCCC1 (configuration not stated)	12.3%	0.8%	2.3%	-9.4%	-2.8	-3.6%
Cc1c(O)ccc2c3c(c(=O)oc12)CCC(C)C3 (configuration not stated)	u	-2.5%	3.2%	11.6µM*	6.8	23.1µM*
COc1ccc(CC(N)c2csc(NC(=O)CCc3ccccc3)n2)cc1 (configuration not stated)	u	-65.6%	x	20.6µM*	u	23.1µM*
COc1cc(-c2cnc3ccccc3c2)cc2c1OCCN(C(=O)CCC(=O)c1ccc(F)cc1)C2	x	x	x	-22.0%	x	11.4%[9.04 µM]
CN(C)CCCNC(=O)/C(=C/c1ccc(-c2ccc([N+](=O)[O-])cc2)o1)NC(=O)c1ccccc1	-24.4%	-15.1%	5.0%	-24.4%	-16.4	u

Assay outcomes from PubChem BioAssay.
